# Source: PubChem BioAssay (EPA / NIEHS)
# Inconclusive results are not listed. Calls of active or inactive are those of the source. Rule for the calls, unless noted: active = hit-call score of the fitted dose curve at least 0.9, where 1 is the maximum; inactive = score below 0.9.
# How the values were obtained:
# [1] = CCTE_Mundy_HCI_Cortical_NOG_NeuriteLength: CCTE's Neurite Outgrowth Assay in rat cortical cells for Neurite Length, Mundy Lab (AID 2284213)
# How it was run: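 Neurite length was read by high-content imaging of βIII-tubulin-labelled neurites in rat primary cortical cultures. Activity was fitted relative to DMSO.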
# [2] = CCTE_Mundy_HCI_Cortical_Synap_Neur_Matur_NeuriteLength: CCTE's Synaptogenesis and Neurite Maturation Assay in rat cortical cells for Neurite Length, Mundy Lab (AID 2284214)
# How it was run: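 Rat primary cortical cultures, AraC added DIV 5, dosed DIV 7 through DIV 12 […]. Fixed, MAP2/synaptophysin immunostained with Hoechst; neurite length by high-content imaging, fitted in positive direction versus DMSO.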
# [3] = CCTE_Mundy_HCI_Cortical_Synap_Neur_Matur_NeuriteSpotCountPerNeuron: CCTE's Synaptogenesis and Neurite Maturation Assay in rat cortical cells for Neurite Spot Count per Neuron Count, Mundy Lab (AID 2284215)
# How it was run: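 Read-out: neurite-associated synaptophysin puncta per neuron, imaged by high-content analysis after MAP2, synaptophysin and Hoechst staining. Rat primary cortical cultures, dosed DIV 7 through DIV 12; DMSO served as baseline.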
# [4] = CCTE_Mundy_HCI_Cortical_Synap_Neur_Matur_SynapseCount: CCTE's Synaptogenesis and Neurite Maturation Assay in rat cortical cells for Synapse Count, Mundy Lab (AID 2284218)
# How it was run: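 Rat primary cortical cultures, AraC at DIV 5, chemical dosing DIV 7 to DIV 12 (288.33 h). Fixed cells stained for MAP2, synaptophysin and Hoechst; synapses per neuron counted by high-content imaging, loss of signal versus DMSO.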
# [5] = CCTE_Mundy_HCI_Cortical_Synap_Neur_Matur_NeuriteCount: CCTE's Synaptogenesis and Neurite Maturation Assay in rat cortical cells for Neurite Count, Mundy Lab (AID 2284222)
# How it was run: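 Rat primary cortical cells; AraC added at DIV 5, chemicals dosed with media change at DIV 7 through DIV 12. MAP2/synaptophysin/Hoechst immunostaining, high-content imaging of neurite number; fitted relative to DMSO.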
# [6] = CCTE_Mundy_HCI_Cortical_Synap_Neur_Matur_CellBodySpotCount: CCTE's Synaptogenesis and Neurite Maturation Assay in rat cortical cells for Cell Body Spot Count, Mundy Lab (AID 2284223)
# How it was run: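 Read-out: cell body-associated synaptophysin puncta per neuron, imaged after MAP2, synaptophysin and Hoechst staining. Rat cortical cells, AraC DIV 5, chemical dosing DIV 7, fixation DIV 12. Activity fitted in positive direction relative to DMSO baseline.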
# [7] = CCTE_Mundy_HCI_hNP1_Pro_ResponderAvgInten: CCTE's Proliferation Assay in human neuroprogenitor cells, Mundy Lab (AID 2284224; active = hit-call score of the fitted dose curve at least 0.9, where 1 is the maximum;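 note: human neural progenitor cells hNP1 derived from WA09 embryonic stem cells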)
# How it was run: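 Human neuroprogenitors (hNP1, WA09 lineage) receive test chemical after 40 to 44 hours of attachment. A four-hour BrdU pulse begins twenty hours later, followed by fixation and high content imaging; signal is referenced to DMSO controls.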
# [8] = CCTE_Mundy_HCI_Cortical_NOG_NeuronCount: CCTE's Neurite Outgrowth Assay in rat cortical cells for Neuron Count, Mundy Lab (AID 2284236; active = hit-call score of the fitted dose curve at least 0.9, where 1 is the maximum;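 note: neurons counted by imaging betaIII-tubulin and Hoechst stained cortical cells; cells exposed to compound for about 48 hours before fixation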)
# How it was run: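 Read-out: neuron number by high-content imaging of betaIII-tubulin (Alexa Fluor-488) and Hoechst-labelled rat primary cortical cells.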
# [9] = CCTE_Mundy_HCI_Cortical_NOG_BPCount: CCTE's Neurite Outgrowth Assay in rat cortical cells for Branch Point Count, Mundy Lab (AID 2284237)
# How it was run: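 Measured 50.33 h after dosing, this morphology endpoint uses rat primary cortical cultures labelled for betaIII-tubulin. Branch points are quantified by high-content imaging, with DMSO as negative control and baseline.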
# [10] = CCTE_Mundy_HCI_hNP1_Casp3_7: CCTE's Caspase-Glo 3/7 Assay in human neuroprogenitor cells for Apoptosis, Mundy Lab (AID 2284240)
# How it was run: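 Neuroepithelial-lineage stem cells from WA09 embryonic cells were treated with chemicals after 40–44 h of culture. Twenty-four hours later, caspase-3/7 activation was detected luminescently after a 30 min room-temperature reagent step, with DMSO as baseline.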
# [11] = CCTE_Mundy_HCI_hNP1_CellTiter: CCTE's Cell Titer-Glo 2 Assay in human neuroprogenitor cells for Viability, Mundy Lab (AID 2284241; active = hit-call score of the fitted dose curve at least 0.9, where 1 is the maximum;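 note: a hit is a drop in ATP luminescence versus DMSO meaning reduced viability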)
# How it was run: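 Measures ATP content in human neural progenitors derived from WA09 embryonic cells. Read-out at 26.5 hours after dosing, with DMSO serving as the negative control and baseline.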
# [12] = CCTE_Mundy_HCI_Cortical_Synap_Neur_Matur_NeuronCount: CCTE's Synaptogenesis and Neurite Maturation Assay in rat cortical cells for Neuron Count, Mundy Lab (AID 2284242; active = hit-call score of the fitted dose curve at least 0.9, where 1 is the maximum)
# How it was run: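 Rat primary cortical cells, AraC added at DIV 5, dosed with media change from DIV 7 to DIV 12. Fixed, Hoechst-stained and immunolabelled for MAP2 and synaptophysin; neuron number counted by high-content imaging, loss fitted versus DMSO.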
# [13] = IUF_NPC2c_oligodendrocyte_migration_120hr: Leibniz Research Institute for Environmental Medicine (IUF) 120-hour Neural Progenitor Cell Migration Assay for Oligodendrocyte Migration (NPC2c) (AID 2284297);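 note: O4-positive oligodendrocyte migration distance divided by radial glia migration distance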
# How it was run: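 hNPC spheres (GW 16-19 cortex), PDL/laminin, DMEM/F12 3:1 + 1% N2, 37C. Dosing day 0–5, half feed day 3, DMSO ≤0.1%. Fixed 120 h; O4 ICC + Hoechst, HCI. Readout: mean oligodendrocyte distance from sphere edge / radial glia distance.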
# [14] = IUF_NPC2a_radial_glia_migration_120hr: Leibniz Research Institute for Environmental Medicine (IUF) 120-hour Neural Progenitor Cell Migration Assay for Radial Glia Migration (NPC2a) (AID 2284298)
# How it was run: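 Hoechst-stained nuclei imaged at 120 h; algorithm maps sphere core by densest nuclei, sets migration edge at density threshold, gives radial glia migration distance (um) per well vs DMSO. hNPC spheres (0.3 mm), PDL/laminin, DMEM/F12 3:1 + 1% N2.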
# [15] = IUF_NPC2a_radial_glia_migration_72hr: Leibniz Research Institute for Environmental Medicine (IUF) 72-hour Neural Progenitor Cell Migration Assay for Radial Glia Migration (NPC2a) (AID 2284299)
# How it was run: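 Human fetal neural progenitor spheres (0.3 mm) plated on poly-D-lysine/laminin in N2 differentiation medium and exposed from day 0 at 7 concentrations; radial glia migration distance from sphere edge measured at 72 h on brightfield images, mean of four directions, vs DMSO.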
# [16] = IUF_NPC2b_neuronal_migration_120hr: Leibniz Research Institute for Environmental Medicine (IUF) 120-hour Neural Progenitor Cell Migration Assay for Neuron Migration (NPC2b) (AID 2284300)
# How it was run: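 hNPC spheres, PDL/laminin, DMEM:F12 3:1 + 1% N2, 37C/5% CO2; 7 concentrations + solvent control (DMSO ≤0.1%), 5 d exposure, half-feed day 3. Fix 120 h, TUBB3 ICC, HCI: mean neuron migration distance ÷ glia distance.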
# [17] = IUF_NPC3_neuronal_differentiation_120hr: Leibniz Research Institute for Environmental Medicine (IUF) 120-hour Neuronal Differentiation Assay (NPC3) (AID 2284301)
# How it was run: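 Primary human fetal neural progenitor spheres (GW 16-19, 0.3 mm) plated on poly-D-lysine/laminin in N2 medium, exposed from day 0 for 120 h with half-medium refresh at day 3. TUBB3+ cells as percent of Hoechst nuclei in migration area; DMSO baseline.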
# [18] = IUF_NPC4_neurite_length_120hr: Leibniz Research Institute for Environmental Medicine (IUF) 120-hour Neuronal Morphology Assay for Neurite Length (NPC4) (AID 2284302)
# How it was run: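 Human fetal cortex (GW 16-19) neural progenitor spheres, 0.3 mm, were plated on poly-D-lysine/laminin in N2 differentiation medium and exposed from day 0 for 120 h, half-feeding at day 3. Mean TUBB3+ neurite length (µm) came from skeletonized images, relative to DMSO.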
# [19] = IUF_NPC5_oligodendrocyte_differentiation_120hr: Leibniz Research Institute for Environmental Medicine (IUF) 120-hour Oligodendrocyte Differentiation Assay (NPC5) (AID 2284304; active = hit-call score of the fitted dose curve at least 0.9, where 1 is the maximum;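 note: primary human fetal neural progenitor spheres plated to migrate and differentiate; share of O4-positive cells among Hoechst nuclei found by CNN image analysis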)
# How it was run: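 hNPC spheres, fetal cortex GW 16-19; PDL/laminin, DMEM:F12 3:1 + 1% N2, 37C/5% CO2; 7 concentrations + solvent control, 5 d exposure, half-change day 3. Readout: %O4+ of Hoechst+ nuclei in migration area, CNN classification; DMSO baseline.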
# [20] = IUF_NPC4_neurite_area_120hr: Leibniz Research Institute for Environmental Medicine (IUF) 120-hour Neuronal Morphology Assay for Neurite Area (NPC4) (AID 2284305; active = hit-call score of the fitted dose curve at least 0.9, where 1 is the maximum)
# How it was run: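 Human fetal cortex-derived neural progenitor spheres (0.3 mm, GW 16-19) plated on poly-D-lysine/laminin in N2 differentiation medium and exposed from day 0 for 120 h across 7 concentrations plus solvent control. Neurite area is mean pixel area per TUBB3-positive neuron via skeletonization, analysed relative to DMSO.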
# [21] = IUF_NPC2-5_cytotoxicity_72hr: Cytotoxicity Assessment at 72 hours in the Leibniz Research Institute for Environmental Medicine (IUF) Neural Progenitor Cell Migration and Differentiation Assay for Cytotoxicity (NPC2-5) (AID 2284306; active = hit-call score of the fitted dose curve at least 0.9, where 1 is the maximum;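 note: LDH release into supernatant measured by resorufin fluorescence marking membrane damage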)
# How it was run: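 Human fetal (GW 16-19) neural progenitor spheres, 0.3 mm, plated on poly-D-lysine/laminin in N2 differentiation medium and exposed from day 0 to 7 concentrations plus solvent control (DMSO ≤0.1%). LDH-dependent resazurin-to-resorufin fluorescence in supernatant at 72 h.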
# [22] = IUF_NPC2-5_cytotoxicity_120hr: Cytotoxicity Assessment at 120 hours in the Leibniz Research Institute for Environmental Medicine (IUF) Neural Progenitor Cell Migration and Differentiation Assay (NPC2-5) (AID 2284307; active = hit-call score of the fitted dose curve at least 0.9, where 1 is the maximum)
# How it was run: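 hNPC spheres on PDL/laminin, N2 medium, 37C; 7 concs + solvent control, DMSO ≤0.1%; 5-day exposure, half medium changed day 3. LDH in supernatant at 120 h, resazurin→resorufin fluorescence, gain-of-signal.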
# [23] = IUF_NPC2-5_cell_number_120hr: Cell Number Assessment at 120 hours in the Leibniz Research Institute for Environmental Medicine (IUF) Neural Progenitor Cell Migration and Differentiation Assay (NPC2-5) (AID 2284308);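 note: count of Hoechst-stained nuclei in migration zone around plated human neural progenitor spheres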
# How it was run: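 Hoechst-stained nuclei within the migration area were counted by automated high content imaging after 120 h. Single hNPC spheres differentiated on poly-D-lysine/laminin in DMEM/F12 (3:1) with 1% N2, compound present throughout, DMSO ≤0.1%.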
# [24] = IUF_NPC1_cytotoxicity_72hr: Cytotoxicity Assessment at 72 hours in the Leibniz Research Institute for Environmental Medicine (IUF) Neural Progenitor Cell Proliferation Assay (NPC1) (AID 2284332; active = hit-call score of the fitted dose curve at least 0.9, where 1 is the maximum;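 note: rising LDH signal means more cytotoxicity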)
# How it was run: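 Human fetal neural progenitor spheres (0.3 mm) in EGF/FGF proliferation medium, 37C, exposed 72 h without renewal. LDH release in supernatant read by resorufin fluorescence; gain of signal scored relative to dynamic range.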
# [25] = CCTE_Mundy_HCI_iCellGluta_NOG_NeuronCount: CCTE's Neurite Outgrowth Assay in iCellGluta cells for Neuron Count, Mundy Lab (AID 2284340; active = hit-call score of the fitted dose curve at least 0.9, where 1 is the maximum;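 note: cells fixed about 48 h after compound addition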)
# How it was run: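 Neuron count read by automated high-content imaging of Hoechst 33342 and betaIII-tubulin/Alexa Fluor-488 labelling in human iPSC glutamatergic neurons. Activity fitted relative to DMSO.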
structure (smiles),measurement,setting,value
C[C@@H]1CCO[C@H]2Cn3cc(C(=O)NCc4ccc(F)cc4F)c(=O)c(O)c3C(=O)N12,outcome,[1],inactive
same,outcome,[2],inactive
same,AC50,[3],3.63 µM (active)
same,AC50,[4],3.05 µM (active)
same,outcome,[5],inactive
same,outcome,[6],inactive
same,AC50,[7],15.6 µM (active)
same,outcome,[8],inactive
same,outcome,[9],inactive
same,AC50,[10],10.1 µM (active)
same,AC50,[11],14.9 µM (active)
same,outcome,[12],inactive
same,outcome,[13],inactive
same,outcome,[14],inactive
same,outcome,[15],inactive
same,outcome,[16],inactive
same,outcome,[17],inactive
same,outcome,[18],inactive
same,outcome,[19],inactive
same,outcome,[20],inactive
same,outcome,[21],inactive
same,outcome,[22],inactive
same,outcome,[23],inactive
same,outcome,[24],inactive
same,outcome,[25],inactive
